Measurements reported in PubChem BioAssay AID504660 (National Center for Advancing Translational Sciences (NCATS), 2011).
Screen size: about 360,000 compounds; about 3,700 (1%) were called active. This is one part of a sample in which actives are shown more often than they occur. Values without a mark were called inactive. Cut-off read from the data, not from the text of the source: active = activation above about 30%; inactive = the rest.

These molecules were tested against D(1A) dopamine receptor (Homo sapiens) (UniProt P21728) (assay: Allosteric Agonists of the Human D1 Dopamine Receptor: qHTS). Conditions: HEK293 T-REx D1 cells, calcium flux, agonist mode; at 2 µM; stronger effect = higher value.
Chain of D(1A) dopamine receptor (Homo sapiens) (P21728 whole entry, looked up): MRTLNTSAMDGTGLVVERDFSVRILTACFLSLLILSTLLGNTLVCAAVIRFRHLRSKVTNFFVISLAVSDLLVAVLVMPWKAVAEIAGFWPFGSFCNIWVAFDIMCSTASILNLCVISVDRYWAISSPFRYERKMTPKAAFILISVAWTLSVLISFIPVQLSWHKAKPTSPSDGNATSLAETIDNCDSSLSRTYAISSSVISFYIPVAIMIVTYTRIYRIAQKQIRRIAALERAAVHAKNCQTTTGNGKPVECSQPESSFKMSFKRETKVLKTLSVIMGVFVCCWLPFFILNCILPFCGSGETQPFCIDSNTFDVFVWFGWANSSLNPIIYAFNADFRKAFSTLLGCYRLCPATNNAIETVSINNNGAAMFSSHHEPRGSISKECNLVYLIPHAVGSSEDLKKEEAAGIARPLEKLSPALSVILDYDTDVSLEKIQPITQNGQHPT
From the text: NIH Chemical Genomics Center [NCGC] NIH Molecular Libraries Probe Centers Network [MLPCN] MLPCN Grant: NS064831-01 Assay Submitter (PI): David Sibley Dopamine receptors (DARs) are involved in the etiology and/or therapy of a number of neuropsychiatric and endocrine disorders. For instance, all receptor-based antiparkinsonian drugs work via stimulating the D1 DAR subtype whereas all FDA-approved antipsychotic agents are antagonists of this receptor. […] There are three different types of allosteric modulators that we are seeking, two of which will stimulate or augment receptor signaling, allosteric agonists and potentiators, while the third, allosteric antagonists, will attenuate receptor signaling. The present primary screening assay measures compound agonism by tracking calcium flux in a […], inducible Hek293 Trex D1 cell line.
Freshly passaged cells are plated in 1536 well black, clear bottom plates at a density of 4000 cells/well in 3 ul of complete media containing 1x tetracycline inducer. After an overnight incubation at […] in 5% CO2, cells are loaded with 2 ul of the no wash Calcium Assay Kit (ABD Bioquest) and incubated at room temperature for 30 to 90 minutes. Agonist read: A 10 cycle (1 second/cycle) baseline measurement is taken and then the FDSS online 1536 pintool delivers 23 nl of compound library (as well as dopamine controls) to the plate. The plate is measured for kinetically at 1 cycle/sec for 180 seconds and is considered to be the agonist portion of the assay (eg, compounds which activate a positive calcium response during this portion are flagged as potential agonists). Following the 180 second read, 1 ul of either an EC20 (positive modulation assay) or EC80 (negative modulation assay) is delivered by an onboard pipette head. Measurements are taken kinetically for an additional 180 seconds.
Note: 0% is about no effect.

| SMILES | activation |
| --- | --- |
| COc1cc(CNCCSc2nnnn2C)ccc1OCc1c(F)cccc1Cl | 5.58% |
| Cc1ccc(-c2noc(CSc3nnnn3-c3ccccc3)n2)cc1 | 45.5% (active) |
| CCN(CC)c1nn2c(=O)c(C(=O)NCCc3ccccc3)cnc2s1 | -0.903% |
| C=CCSc1nnc(N2C(=O)C(O)=C(C(=O)c3ccco3)C2c2ccc(F)cc2)s1 (stereo not drawn) | 54.8% (active) |
| CCOC(=O)CNC(=O)c1cc2c(=O)n3cccc(C)c3nc2s1 | -0.0788% |
| N#C/C(=C/c1ccc(N2CCOCC2)o1)C(=O)N1CCOCC1 | 51.4% (active) |
| CC1CCCN(c2cc3c(cc2F)c(=O)c(S(=O)(=O)c2cccc(Cl)c2)cn3Cc2ccccc2)C1 (stereo not drawn) | -0.839% |
| COc1cc(NC(=O)c2cc([N+](=O)[O-])ccc2Br)ccc1NC(=O)c1ccco1 | 0.47% |
| COc1cccc(C(=O)NCC(=O)OCc2cc(=O)n3ccsc3n2)c1 | -0.454% |
| COc1ccc2cc(-c3nc(Cl)c4c5c(sc4n3)CC(C)CC5)c(=O)oc2c1 (stereo not drawn) | 8.22% |
| COc1c(C(=O)N2CCCC2)ccc2ccccc12 | 1.37% |
| CCOc1ccc(N(CC)C(=O)C2CCN(S(=O)(=O)c3cccc4nonc34)CC2)cc1 | 0.273% |
| O=C(O)CCCCCCCCc1cn(CN2C(=O)c3ccccc3C2=O)nn1 | 2.36% |
| O=S(=O)(NC1CCCCC1)c1ccc(F)c2ccccc12 | 102% (active) |
| COc1ccc(C(=O)NNC(=S)NC(=O)c2ccccc2)cc1 | 84.2% (active) |
| CN(C)CCCNC(=O)/C=C/c1ccc(OCc2c(F)cccc2Cl)cc1 | 20.4% |
| COc1ccc(NC(=O)c2ccco2)cc1NC(=O)COc1ccc(C)c(C)c1 | -1.09% |
| Cc1cc2c(s1)c1cnn(Cc3cc(F)c(Cl)cc3Cl)c(=O)c1n2C | -0.162% |
| CCOC(=O)C1CCN(C(=O)CSc2c3c(nc4ccc(Cl)cc24)CCCC3)CC1 | 3.05% |
| Cc1cc(C)c(NC(=O)C[N+](C)(C)CC(O)COc2cccc3ccccc23)c(C)c1 (stereo not drawn) | 62.2% (active) |
| CCC(C(=O)Nc1cccc(-c2nc3cccnc3s2)c1C)c1ccccc1 (stereo not drawn) | 6.2% |
| COc1ccc(-c2c3c(=O)n(C)c(=O)n(C)c3c3c(C)nc4ccccc4n23)cc1 | -0.834% |

| SMILES | activation |
| --- | --- |
| O=C(NCc1ccc2c(c1)CCN2C(=O)c1ccccc1)c1ccccc1 | 2.65% |
| Cc1cc(C)cc(NS(=O)(=O)c2ccc(-c3cc(C)no3)s2)c1 | 1.79% |
| CCCS(=O)(=O)c1ncc(Cl)c(C(=O)Nc2scc(-c3ccccc3)c2C(=O)OCC)n1 | 5.24% |
| COc1ccc(Cl)cc1N(C)C(=O)c1cc2c(=O)oc3ccc(C)cc3c2s1 | 1.68% |
| Cc1noc(/C=C/N(C)C)c1S(=O)(=O)N1CCCC(C(=O)Nc2cccc(F)c2)C1 (stereo not drawn) | 5.84% |
| O=C(NCCCN1CCOCC1)c1cc(-c2ccccc2F)no1 | 2.58% |
| C/C(N)=C(/C#N)C(=O)COC(=O)C1=NN(c2ccccc2)C(=O)CC1 | 2.53% |
| COc1cccc(N2CCN(C(=O)CCCCCn3c(=O)[nH]c4ccccc4c3=O)CC2)c1 | 3.15% |
| CCSC1=NCCN1C(=O)c1ccc(S(=O)(=O)N(CC)CC)cc1 | 1.17% |
| COc1cc(OC)cc(C(=O)Nc2cc3nn(-c4ccccc4)nc3cc2Cl)c1 | 0.0669% |
| COc1ccccc1CNC(=O)c1ccc(CS(=O)(=O)c2ccccc2)o1 | 30.2% (active) |
| CCOc1ccc(CN2CCN(Cc3c[nH]c4ccccc34)CC2)cc1 | 33.4% (active) |
| Cc1cccc(C(=O)Nc2ccc(-c3nc4ncccc4o3)cc2C)c1 | 0.768% |
| CCc1ccccc1NC(=O)Cn1c(=O)n(CC2CCC(C(=O)NCCc3ccccc3)CC2)c(=O)c2ccccc21 (stereo not drawn) | -1.58% |
| Cc1cc(Br)ccc1NC(=O)Cn1cnc2sc(C)c(S(=O)(=O)N3CCN(C)CC3)c2c1=O | 2.4% |
| Cc1ccc(Cl)cc1N(C)C(=O)Cn1nc(Cc2cccnc2)c2ccccc2c1=O | 3.19% |
| COc1ccc(C(=O)CSc2n[nH]c(N)n2)cc1 | -2.12% |
| CCOc1ccc(S(=O)(=O)Nc2cccc(C(=O)NCC3(N4CCCCC4)CCCCC3)c2)cc1 | 5.67% |
| CC(C)(C)CC(C)(C)NCC(O)COCCOc1ccc(Br)cc1 (stereo not drawn) | 171% (active) |
| O=C(c1cc(COc2ccc(F)cc2F)on1)N1CCOCC1 | 2.85% |
| CCn1c(=O)c(=O)n(CC)c2cc(N3CCCCC3)c(NC(=O)c3cccc(F)c3)cc21 | -0.479% |
| CC(NC(=O)COC(=O)c1ccc(Cl)cc1O)c1ccc(F)cc1 (stereo not drawn) | 40% (active) |

| SMILES | activation |
| --- | --- |
| CCn1c2ccccc2c2cc(CN3CCN(Cc4cccc(Cl)c4)CC3)ccc21 | 2.19% |
| CCOC(=O)c1ccc(N2C(=O)c3n[nH]c(C)c3C2c2ccc(O)c(OC)c2)cc1 (stereo not drawn) | 0.253% |
| COc1cc(-c2cc3n(C)c(C)c(CCC(=O)Nc4ccc(F)cc4)c(=O)n3n2)cc(OC)c1OC | 0.314% |
| O=C(c1cccnc1)N1CCN(S(=O)(=O)c2cccs2)CC1 | 1.36% |
| CC(=O)N1CCN(C(=O)c2cc(-c3ccc(Cl)s3)nc3ccccc23)CC1 | -0.053% |
| CCc1c(C)sc(NC(=O)C2c3ccccc3Oc3ccccc32)c1C(=O)OC(C)C | -0.651% |
| O=C(CSc1oc(-c2ccco2)nc1S(=O)(=O)c1ccccc1)c1ccc(Cl)cc1 | 5.58% |
| CCN(CC)S(=O)(=O)c1ccc2c(c1)N(CC(=O)NCC(C)c1ccccc1)C(=O)CO2 (stereo not drawn) | 4.4% |
| COc1ccccc1Cn1c(CO)nc2ccccc21 | 2.48% |
| CCOC(=O)c1c(C)oc2nc(C)nc(N(CC(C)C)CC(C)C)c12 | 5.8% |
| CN(C)CCCn1c(SCc2ccc(Cl)cc2)nnc1-c1ccncc1 | 0.237% |
| FC(F)(F)c1cc(-c2ccco2)nc(NCc2ccc(Cl)cc2)n1 | 7.88% |
| COc1ccc(C(CCNCc2ccccc2F)c2ccc(F)cc2)cc1 (stereo not drawn) | 41.1% (active) |
| Cc1ccc(C)c(N2CCN(CCCNC(=O)Nc3ccc(Cl)cc3)CC2)c1 | 65.5% (active) |
| CCOc1ccc(CNC(=O)C2CCCN(S(=O)(=O)N(CC)c3ccc(OCC)cc3)C2)cc1 (stereo not drawn) | -0.432% |
| CCOC(=O)C1CCCN(C(=O)Cn2ncc3c(C)n(Cc4ccc(F)cc4)c(C)c3c2=O)C1 (stereo not drawn) | 5.3% |
| COc1cc(CNCCSc2nnnn2C)ccc1OCc1ccc(Cl)cc1Cl | 48.2% (active) |
| CCOC(=O)c1c(NC(C)=O)c2c3c(sc2n1Cc1c(C)cc(C)cc1C)CCCC3 | 1.79% |
| O=C(CN1C(=O)/C(=C/c2ccccc2F)Sc2ccccc21)NCc1cccnc1 | 4.38% |
| CCC(=O)Nc1ccc2nc(SCC(=O)N3CCc4ccccc43)sc2c1 | 4.11% |
| COc1cc(OC)c(OC)cc1/C=C/c1nc2cc3ccccc3cc2c(=O)n1-c1ccc(F)c(Cl)c1 | 0.411% |
| COc1cccc2c1cc1c(=O)n(CC(=O)N3CCN(c4cccc(Cl)c4)CC3)nc(C)n12 | -0.0969% |

| SMILES | activation |
| --- | --- |
| N#C/C(=C/c1ccc(N2CCCCC2)o1)C(=O)NCCc1c[nH]c2ccccc12 | 78.8% (active) |
| Cc1cc(C(=O)NNC(=S)Nc2ccccc2C)cs1 | 2.41% |
| COc1ccc(S(=O)(=O)c2c(Nc3cccc(Cl)c3)sc(C(=O)c3ccccc3)c2N)cc1 | 75.8% (active) |
| CCOC(=O)c1ccc(NC(=O)C2CC(=O)N(c3ccc(C(C)C)cc3)C2)cc1 (stereo not drawn) | 0.0656% |
| Cc1nn(-c2ccc(N3CCCCC3)nn2)c(C)c1CCC(=O)NCc1ccccc1F | -0.954% |
| Cc1ccc(Cl)cc1N1CCN(C(=O)c2cn(C)c3ccc(S(=O)(=O)N(C)C4CCCCC4)cc3c2=O)CC1 | 3.27% |
| COc1cc(OC)c(NC(=O)c2cc(S(=O)(=O)N3CCCC3)cn2C)cc1Cl | 0.318% |
| CCOc1ccc(S(=O)(=O)c2cn(Cc3ccccc3)c3ccc(OCC)cc3c2=O)cc1 | 1.46% |
| COc1ccc(CCC(=O)NCCc2csc(-c3ccc(Cl)cc3)n2)cc1 | 5.93% |
| CC(=O)Oc1ccccc1C(=O)Nc1ncc([N+](=O)[O-])s1 | 32.6% (active) |
| COc1ccc(NC(=O)CSC2=Nc3ccccc3C3=NC(CC(=O)NCc4ccccc4OC)C(=O)N23)cc1Cl (stereo not drawn) | 4.46% |
| Cc1ccc(Nc2c(-c3ccc(N(C)C)cc3)nc3nc[nH]n23)cc1 | 39.9% (active) |
| COc1cc(CNC2CCCCC2)c(Br)cc1OC1CCCC1 | 10.2% |
| COC(=O)c1cc(S(=O)(=O)NC2CCN(Cc3ccccc3)CC2)cn1C | 6.94% |
| CCC(O)C1CCN(Cc2cn(-c3ccc(OC)cc3)nc2-c2cccc(F)c2)CC1 (stereo not drawn) | 34.2% (active) |
| Cc1cccc(C(=O)Nc2ccc(-c3nc4ccccc4s3)c(C)c2)c1 | 6.34% |
| CCn1c(=O)cc(OCC(=O)Nc2cc(Cl)c(OC)cc2OC)c2ccccc21 | 0.964% |
| COc1ccc(N(CC(=O)NCCc2ccc(Cl)cc2)S(=O)(=O)c2c(C)nn(C)c2C)cc1 | 0.495% |
| CCCCCCn1nnc2sc(-c3ccccc3)cc2c1=O | 2.52% |
| COC(=O)c1ccc(NC(=O)c2cc(S(=O)(=O)N3CCC(C)CC3)cn2C)cc1 | 6.51% |
| COc1cccc(CNC(=O)c2ccc3c(c2)N(Cc2ccc(C(F)(F)F)cc2)C(=O)c2ccccc2S3)c1OC | 7.24% |
| O=C(CCc1nc(CN2CCN(S(=O)(=O)c3ccc(Cl)cc3)CC2)no1)N1CCCCC1 | 12.7% |
